ChEMBL document CHEMBL1157539, “Thousands of chemical starting points for antimalarial lead identification” (Nature, 2010)
In all, about 13,000 compounds were measured (“IFI”: median about 4, highest 2% from about 17 on). For the sample, the highest values were picked, then their nearest neighbours and some compounds at random.

assay: GSK_TCMDC: Inhibition Frequency Index (IFI). The number of non-kinase HTS assays where a compound showed > 50 % inhibition, expressed as a percentage of the number of such assays in which the compound was tested; assay type: functional

| Structure (SMILES) | IFI [%] |
| --- | --- |
| Oc1ccc(CCNc2nc(NCCOc3cccc4ccccc34)nc(N3CCNCC3)n2)cc1 | 16.4 |
| O=S(=O)(Nc1cccc(CCN2CCCCC2CCN2CCCC2)c1)c1ccc(-c2ccccc2)cc1 (centres undefined) | 14.5 |
| NC1=NC2(CCCCC2)N(OCCCCCCC2CCCCC2)C(N)=N1 | 27.6 |
| COc1ccc(-c2ccccc2OCCCNc2nc(NCCc3ccc(O)cc3)nc(N3CCNCC3)n2)cc1 | 13.8 |
| O=C(NCCc1cccc(Cl)c1Cl)c1ccc(N2CCN(c3ccncc3)CC2)nc1 | 10.4 |
| COc1ccc(CCNCCCCNCCc2ccc(OC)c3ccccc23)c2ccccc12 | 13.9 |
| Cc1cc(N[C@@H](Cc2ccccc2)C(=O)NCCOc2ccccc2)nc(NCCOc2ccccc2)n1 | 24.4 |
| COc1cccc(-c2ccc3ccnc(N)c3c2)c1 | 7.87 |
| O=C(Cn1c(CCc2cccc(F)c2F)nc(=O)c2ccccc21)N(Cc1ccc(-c2ccc(C(F)(F)F)cc2)cc1)C1CCN(C2=NCCS2)CC1 | 12.5 |
| O=C(Nc1ccc(C(F)(F)F)cc1)NC1CCN(CCCCCNC(=O)C2CC2c2ccc(Cl)c(Cl)c2)CC1 (centres undefined) | 11.1 |
| O=C(Nc1ccc(Br)cc1)c1cc(Br)ccc1NS(=O)(=O)c1ccc(C(F)(F)F)cc1 | 25 |
| Nc1c2ccccc2nc2cc([N+](=O)[O-])ccc12 | 6.92 |
| O=C(Nc1ccc(Cl)cc1)NC1CCN(CCCCCNC(=O)C2CC2c2ccc(Cl)c(Cl)c2)CC1 (centres undefined) | 10.2 |
| Oc1ccc(CCNc2nc(NCCCOc3ccccc3-c3ccncc3)nc(N3CCNCC3)n2)cc1 | 1.72 |
| CCN(CC)C(C)(C)CN(Cc1ccc(-c2ccc(C(F)(F)F)cc2)cc1)C(=O)Cn1c(CCc2cccc(F)c2F)nc(=O)c2ccccc21 | 6.94 |
| Cc1cc(N2CC=CCC2)nc(NC(=N)Nc2ccc(Cl)cc2)n1 | 4.29 |
| O=C(/C=C/c1ccc(Cl)c(Cl)c1)N1CCN(C(=O)Nc2ccc(F)c(Cl)c2)CC1 | 15.2 |
| O=C(Nc1ccc(Cl)cc1)c1ccc(CN2CCCN(Cc3cccc(Cl)c3)CC2)cc1 | 8.66 |
| COc1ccc2c(CNCCCCCCNCc3c(OC)ccc4cc(OC)ccc34)c(OC)ccc2c1 | 7.38 |
| CCN1CCC(N(Cc2ccc(-c3ccc(C(F)(F)F)cc3)cc2)C(=O)Cn2c(CCc3cccc(F)c3F)cc(=O)c3c2CCC3)CC1 | 4.96 |
| COc1cc2nc(NCCn3cccn3)nc(NCCc3ccccc3)c2cc1OC | 4.23 |
| Oc1c(CN2CCCC(C(F)(F)F)C2)cc(Cl)c2ccccc12 (centres undefined) | 6.38 |
| CC(C)(C)c1cc([N+](=O)[O-])cc(C(=O)Nc2ccccc2C(F)(F)F)c1O | 22.7 |
| Oc1ccc(CCNc2nc(NCCOc3ccccc3-c3ccccc3)nc(N3CCNCC3)n2)cc1 | 20 |
| Cc1cccc2nc(-c3cccc(-c4ccc(NC(=O)Nc5cccc(C#N)c5)cc4)c3)[nH]c12 | 5 |
| COc1ccc(S(=O)(=O)NCC2CCCN(CCCCCNC(=O)/C=C/c3ccc(Cl)c(Cl)c3)C2)cc1 (centres undefined) | 9.22 |

| Structure (SMILES) | IFI [%] |
| --- | --- |
| CC(=O)Nc1cc(C(=O)Nc2cccc(-c3cccc(-c4nc5cccc(C)c5[nH]4)c3)c2)ccc1C | 5.88 |
| Cc1nc2nc(N)nc(N)c2c(C)c1Cc1ccc([N+](=O)[O-])cc1 | 1.6 |
| CC(CCCCC(=O)Nc1ccc(CC(C)NCCc2cccc(Cl)c2)cc1)NCCc1cccc(Cl)c1 (centres undefined) | 4.29 |
| COc1ccc(NCCCNc2ccnc3ccccc23)cc1 | 17.5 |
| CC(C)(C)c1ccc(NC(=O)c2ccc(CN3CCCN(Cc4cccc(Cl)c4)CC3)cc2)cc1 | 17.2 |
| COc1cccc2c1CCN(CCN1CCC(NC(=O)c3ccc(-c4cccc(Cl)c4Cl)cc3)CC1)C2 | 7.63 |
| CN(C)Cc1cccc(-c2cnc(N)c(-c3nc4cc(S(C)(=O)=O)ccc4[nH]3)c2)c1 | 7.41 |
| Cc1c(Cl)cccc1S(=O)(=O)Nc1cccc(CCN2CCC(N3CCCCC3)CC2)c1 | 14.3 |
| CC(N)(Cc1ccc(O)cc1)c1nnn[nH]1 (centres undefined) | 0 |
| CC(C)N1CCN(C(CN2CCN(CCCOc3ccc4ccccc4c3)CC2)c2ccc(F)cc2)CC1 (centres undefined) | 9.85 |
| NS(=O)(=O)c1cccc(-c2ccc3ncc(N4CCOCC4)nc3c2)c1 | 3.7 |
| CC(Oc1cc(-n2cnc3ccc(NC(=O)CCN4CCCCC4)cc32)sc1C(N)=O)c1ccccc1Cl (centres undefined) | 9.35 |
| CCCN(Cc1ccc(C)cc1)Cc1cc(=O)c2cc(Cl)ccc2[nH]1 | 9.09 |
| Cc1ccc(F)cc1-c1cc(N2CCCN(C(=O)c3ccc(Br)o3)CC2)ncn1 | 0 |
| Nc1nc(N)c2cc(NC(=O)c3ccc(Cl)c(Cl)c3)ccc2n1 | 15.9 |
| CCC(C)Oc1ccc(CCCON2C(N)=NC(N)=NC2(C)C)cc1 (centres undefined) | 5.76 |
| Cc1cccc(NC(=O)Nc2cccc(-c3ccc(-c4nc5cc(C(F)(F)F)ccc5[nH]4)cc3)c2)c1 | 6.45 |
| Cc1ccc(NC(=O)Nc2ccc(Cl)c(C(F)(F)F)c2)cc1-c1ccc(C(=O)Nc2ccncc2)cc1 | 18.3 |
| Oc1ccc(CCNc2nc(NCCCOc3ccccc3-c3ccc(C(F)(F)F)cc3)nc(N3CCNCC3)n2)cc1 | 17.2 |
| CN1CCN(CCCN(Cc2ccc(-c3ccc(CNCCc4ccccc4)cc3)cc2)C(=O)c2cccs2)CC1 | 9.03 |
| CCc1c(C)nc(-n2nc(C)cc2NC(=O)C(CC)c2ccccc2)[nH]c1=O (centres undefined) | 11.8 |
| Nc1ccc(-c2ccc3ccnc(N)c3c2)cc1 | 9.09 |
| Nc1nccc2ccc(-c3ccncc3)cc12 | 3 |
| Cc1c(Cl)cccc1N=C(S)NN=Cc1ccccn1 | 6.3 |
| COc1ccccc1CNc1ccnc(NCCc2cccc(C(F)(F)F)c2)n1 | 16 |
| N#Cc1cc(C(=O)c2cc(Br)ccc2O)cn(-c2cc(Cl)cc(Cl)c2)c1=O | 20.6 |

| Structure (SMILES) | IFI [%] |
| --- | --- |
| CCC(C)c1ccc(NC(=O)c2ccc(S(=O)(=O)Nc3ccc(OC)c(N4CCN(CC5CC5)CC4)c3)cc2)cc1 (centres undefined) | 13.6 |
| CCCCSc1ccc(CNCCCCCCNCc2ccc(SCCCC)c3ccccc23)c2ccccc12 | 14.8 |
| COc1cc2nc(-c3ccc(Br)cc3)cc(N)c2cc1OC | 11.1 |
| CON=Cc1sc(CNCCCN=c2cc(O)c3ccccc3[nH]2)c(C)c1Br | 6.52 |
| O=C(Nc1ccc(CN2CCOCC2)cc1)c1ccc(-c2ccc(Cl)cc2)o1 | 2.78 |
| C#CCCOc1ccc2ccccc2c1CNCCCCCCNCc1c(OCCC#C)ccc2ccccc12 | 12.8 |
| CCOC(=O)c1cc(C(=O)NCCCCN2CCC(c3cn(C)c4ccccc34)CC2)ccc1-c1ccc(C(F)(F)F)cc1 | 5.31 |
| Oc1ccc(CCNc2nc(NCCCOc3ccccc3-c3ccc(F)cc3)nc(N3CCNCC3)n2)cc1 | 13.8 |
| c1ccc2c(CNCCCCCCNCc3c(OCC4CC4)ccc4ccccc34)c(OCC3CC3)ccc2c1 | 18.7 |
| CCC(C)(C)c1ccc(S(=O)(=O)Nc2ccc(Cl)c(OCCN3CCCCC3)c2)cc1 | 43.1 |
| CCOc1cc(OCC)c2ccccc2c1CNCCCCCCNCc1c(OCC)cc(OCC)c2ccccc12 | 16 |
| Nc1cc(/C=C/c2ccc([N+](=O)[O-])s2)nc2ccccc12 | 19.2 |
| N#Cc1ccc(-c2ccc(C(=O)NCCCCN3CCC(c4ccc5c(c4OCC(N)=O)CCCC5)CC3)cc2)cc1 | 3.54 |
| CCCc1cc(=O)[nH]c(-n2nc(C)cc2NC(=O)C(CC)c2ccccc2)n1 (centres undefined) | 18.5 |
| COc1ccc2ncc(F)c(CCN3CC(O)C(CNCc4ccccc4)C3)c2n1 (centres undefined) | 2.94 |
| COc1ccc(CC2(c3ccc(F)cc3)N=C(N)N(CCCc3ccccc3)C2=O)cc1 (centres undefined) | 16.7 |
| Cc1nn(-c2cccc(C(F)(F)F)c2)c2sc(C(=O)NC3CCN(C(C)C)CC3)cc12 | 10 |
| CC(C)C[C@H](Nc1ccnc(NCC2CCCCC2)n1)C(=O)NCCc1ccccc1 | 8.89 |
| Cc1c(CN2CCCCC2)cccc1OCCCNc1nc(NCCc2ccc(O)cc2)nc(N2CCNCC2)n1 | 7.58 |
| Cc1cc(N[C@@H](Cc2ccccc2)C(=O)NCCOc2ccccc2)nc(NCCc2cccs2)n1 | 11.6 |
| CC(C)CNCc1cccc(-c2ccc(CN(CCCN3CCN(C)CC3)C(=O)/C=C/c3ccccc3)cc2)c1 | 5.15 |
| Cc1ccc(Nc2nccc(Nc3ccc4c(c3)nc(Nc3cc(C(C)(C)C)on3)n4C)n2)cc1S(C)(=O)=O | 7.63 |
| C[C@H](Cc1ccc(C[C@@H](C)NC[C@H](O)c2cccc(Cl)c2)cc1)NC[C@H](O)COc1ccccc1 | 7.91 |
| O=S(=O)(Nc1cccc(CCN2CCCCC2CCN2CCCC2)c1)c1ccc(Oc2ccccc2)cc1 (centres undefined) | 17.5 |
| O=C(Nc1ccc(CCNCc2ccccc2)cc1)Nc1ccc(OC(F)(F)F)cc1 | 0.72 |
| O=C(Nc1cccc(F)c1)N[C@H]1CCN(CCCCCNC(=O)C2CC2c2ccc(Cl)c(Cl)c2)C1 (some centres undefined) | 19.4 |

| Structure (SMILES) | IFI [%] |
| --- | --- |
| C[C@H](Cc1ccc(OCCNC[C@H](O)c2cccc(Cl)c2)cc1)NC[C@H](O)c1ccc(Cl)c(Cl)c1 | 11.4 |
| CC(C)COc1ccc(Cl)cc1Cc1ccc(-c2nc3ccc(C(F)(F)F)cc3[nH]2)o1 | 11.3 |
| Cc1cc(N)c2cc(NC(=O)c3cc4ccccc4s3)ccc2n1 | 6.12 |
| Cc1cc(=O)[nH]c(-n2nc(C)cc2NC(=O)C(c2ccccc2)c2ccccc2)n1 | 10.4 |
| CCCCCc1ccc(NC(=O)Nc2ccc(Cn3ncc(N4CCCNCC4)c(Cl)c3=O)cc2)cc1 | 9.09 |
| COc1ccc2ccccc2c1CNCCCCCCNCc1c(OC)ccc2ccccc12 | 9.93 |
| CCCc1cc(=O)[nH]c(-n2nc(C)cc2NC(=O)CC(c2ccccc2)c2ccccc2)n1 | 12.2 |
| COc1cccc(OC)c1CN1CCC(N(C)CCCCCCCCN2CCC(OC(=O)Nc3ccccc3-c3ccccc3)CC2)CC1 | 13.1 |
| Oc1ccc(CCNc2nc(NCCCOc3cccc(-c4ccccc4)c3)nc(N3CCNCC3)n2)cc1 | 18.8 |
| Nc1cccc(CNCc2ccc(-c3cccc(-c4nc5cc(C(F)(F)F)ccc5[nH]4)c3)cc2)c1 | 15.2 |
| O=c1[nH]ccc2nc(N[C@@H]3CCNC3)nc(Nc3cccc(S(=O)(=O)N4CCOCC4)c3)c12 | 18.2 |
| N#Cc1cc(C(=O)c2cc(Cl)ccc2O)cn(-c2cc(Cl)cc(Cl)c2)c1=O | 17.4 |
| COc1c(CNCCCCCCNCc2cc(Cl)c3ccccc3c2OC)cc(Cl)c2ccccc12 | 19.4 |
| CN(C)c1cccc2c(S(=O)(=O)Nc3cccc(CCN4CCC(N5CCCCC5)CC4)c3)cccc12 | 18 |
| O=C(/C=C/c1ccc(Cl)c(Cl)c1)N1CCN(C(=O)Nc2cccc(C(F)(F)F)c2)CC1 | 24.2 |
| CC(C)(C)CCN1CCC(CNC(=O)c2cc(-c3cccc(C(F)(F)F)c3)cs2)C1 (centres undefined) | 10 |
| CC(C)(C)c1ccc2[nH]c(-c3ccc(/C=C/C(=O)NCc4cccc(C(F)(F)F)c4)cc3)nc2c1 | 2.9 |
| O=C(Nc1ccccc1)N(Cc1cccc(-c2cccc(CNCCc3ccccc3)c2)c1)C1CCN(Cc2ccccc2)CC1 | 12.3 |
| O=[N+]([O-])c1ccc2nc(Nc3cccc(C(F)(F)F)c3)c(Nc3cccc(C(F)(F)F)c3)nc2c1 | 5.88 |
| CN(C)c1nc(NCc2ccccc2)nc(N/N=C/c2cc([N+](=O)[O-])ccc2O)n1 | 6.16 |
| c1ccc(Oc2ccc(Nc3ccnc(Nc4cccc(CNCCCN5CCOCC5)c4)n3)cc2)cc1 | 7.41 |
| Cc1ccc(CCC(C)NCC(O)c2cccc(Cl)c2)cc1 (centres undefined) | 2.96 |
| COc1ccc(COc2cc(NCCCN)nc3ccccc23)cc1 | 0 |
| Cc1nc(C)c(-c2ccc(C(F)(F)F)cc2)c(O)c1Br | 0 |
| COc1ccc2[nH]c(C(=O)Nc3ccc4[nH]c(-c5ccccc5)nc4c3)cc2c1 | 7.69 |
| COc1cc2c(cc1CCNCCCCNCCc1cc3c(cc1OC)CCCC3)CCCC2 | 15.8 |
